# Experimental data: PubChem BioAssay (NCATS)
# Results filed as inconclusive are left out. Activity calls are given as the source filed them. Calls come from the whole dose curve; as a rule, active = well fitted inhibition curve with a large enough effect; inconclusive = small, poorly fitted or top-dose-only effect; inactive = no such curve, though single readings can be large or run the other way.
# Biological target: N-terminal Xaa-Pro-Lys N-methyltransferase 1 (Homo sapiens) (UniProt Q9BV86)
# Experiment: Confirmatory qHTS for Inhibitors of N-terminal methyltransferase 1 (NTMT1): MTaseGlo Assay (AID 1645874); note: nearly all actives have a fitted effect of over 65% in size
# Details: NTMT1 enzyme, MTase-Glo SAH luminescence; series mostly up to 100 µM
# In short: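 Room-temperature NTMT1 reaction, 30 min, with 100 uM SAM and 1 uM SPKRIA substrate; enzyme 125 nM. Read-out: MTase-Glo luminescence, normalized to no-enzyme and DMSO controls.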
# Potency is the fitted concentration of half-maximal effect.
# Chain of N-terminal Xaa-Pro-Lys N-methyltransferase 1 (Homo sapiens) (Q9BV86 whole entry, looked up): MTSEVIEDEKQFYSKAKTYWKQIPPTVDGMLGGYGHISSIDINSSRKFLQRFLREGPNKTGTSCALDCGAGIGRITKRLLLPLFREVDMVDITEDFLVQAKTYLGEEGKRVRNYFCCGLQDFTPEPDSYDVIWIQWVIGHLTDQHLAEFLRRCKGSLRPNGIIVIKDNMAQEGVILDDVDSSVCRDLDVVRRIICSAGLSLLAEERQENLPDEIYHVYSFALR
row,Compound,Potency
1,COc1cc2c(NC3CCN(C(C)C)CC3)nc(N3CCCCCC3)nc2cc1OCCCN1CCCC1,30.8 µM (active)
2,COc1cccc(-c2n[nH]c3c2C(c2cccc(O)c2)N(C)C3=O)c1 (centres undefined),44.7 µM (active)
3,CCOc1ccccc1N1CC(c2nc3ccccc3n2CCCCOc2cc(C)ccc2C)CC1=O (centres undefined),inactive
4,Cc1cc(C)n2c(Nc3c(C)cccc3C)c(-c3ccsc3)nc2n1,inactive
5,COc1ccc(C(=O)Nc2onc3c2CCCC3)cc1,inactive
6,COc1ccc(Nc2ncnc3sc4c(c23)CCCC4)cc1,15.8 µM (active)
7,COc1cc2nc(N3CCCCC3)nc(NC3CC3)c2cc1OC,34.5 µM (active)
8,Cc1ccc(-n2ncc3c(NCCO)ncnc32)cc1Cl,31.6 µM (active)
9,COc1cc2c(NC3CCN(CC4CCCCC4)CC3)nc(N3CCCN(C)CC3)nc2cc1OCCCN1CCCCC1,34.5 µM (active)
10,COc1ccc(C(=O)CSc2nc(C)cc(C)c2C(=O)Nc2ccccc2C)cc1,inactive
11,COc1cccc(NC(=O)CN(CCc2ccccc2)S(=O)(=O)c2ccc(Cl)cc2)c1,8.51 µM (active)
12,O=C(Nc1onc2c1CCCC2)c1ccccc1,inactive
13,Clc1ccc(-c2noc3ncnc(NC4CCCCC4)c23)cc1,15.8 µM (active)
14,O=C(Nc1nc2c(s1)CCCC2)c1ccccc1F,39.8 µM (active)
15,Fc1cc(Nc2nc(-c3ccncc3)nc3ccccc23)ccc1N1CCNCC1,21.8 µM (active)
16,COc1cc2c(NC3CCN(C(C)C)CC3)nc(N3CCCN(c4ccccc4)CC3)nc2cc1OCCCN1CCCC1,55.5 µM (active)
17,COc1cc2c(NC3CCN(C(C)C)CC3)nc(N3CCCN(CC4CCCCC4)CC3)nc2cc1OCCCN1CCCC1,34.5 µM (active)
18,Cc1ccc(C)n1-c1cccc(C(=O)O)c1,6.02 µM (active)
19,Clc1cccc(-c2nc3ccccn3c2Nc2ccc3c(c2)OCCO3)c1,4.09 µM (active)
20,O=c1c2cc3c(cc2nc2sc(Nc4ccccc4)nn12)OCO3,inactive

row,Compound,Potency
1,Cc1ccc(-n2ncc3c(NCCCN(C)C)ncnc32)cc1Cl,39.8 µM (active)
2,CCCn1c(/C=C/c2ccccc2)nc2ccccc21,inactive
3,COc1cc(-c2nc3ccc(Cl)cn3c2Nc2ccc3c(c2)OCO3)ccc1O,5.15 µM (active)
4,CSc1ccc(/C=C/c2nc3ccccc3n2S(=O)(=O)c2cccc(Cl)c2)cc1,8.51 µM (active)
5,Oc1cccc(Nc2nc(-c3ccccc3)nc3ccccc23)c1,15.8 µM (active)
6,O=C(Nc1noc2ccccc12)c1ccc(F)cc1,39.8 µM (active)
7,COc1cc2c(NC3CCN(C(C)C)CC3)nc(N3CCCCC3)nc2cc1OCCCN1CCCCC1,38.8 µM (active)
8,COc1cc2c(NC3CCN(C(C)C)CC3)nc(N3CCCN(CC4CCCCC4)CC3)nc2cc1OCCCN1CCCCC1,43.5 µM (active)
9,N#CNC(=O)c1ccc(-n2cccc2/C=C2\NC(=O)N(CC(=O)Nc3ccc(F)cc3)C2=O)cc1,7.58 µM (active)
10,COc1cc(-c2nc3ccc(Cl)cn3c2Nc2ccc3c(c2)OCCO3)ccc1O,5.15 µM (active)
11,Cc1cccc(-n2cnc3cc(C(=O)NC4CCCC4)ccc32)c1,39.8 µM (active)
12,COCCCNC(=O)CSc1c2c(nc3ccc(Cl)cc13)CCCC2,inactive
13,CCOc1ccc(/C=C/c2nc3ccccc3n2S(=O)(=O)c2cccc(Cl)c2)cc1,12 µM (active)
14,COc1c/c(=C2\C=c3ccccc3=N2)[nH]/c1=C/c1[nH]c(C)cc1C,35 µM (active)
15,CCCOc1ccccc1C(=O)Nc1nc2c(s1)CCCC2,inactive
16,c1csc(-c2nc3ccccn3c2Nc2ccc3c(c2)OCCO3)c1,6.49 µM (active)
17,CNc1sc(-c2cccc3ccccc23)nc1C#N,inactive
18,Cc1ccc(/C=C/c2nc3ccccc3[nH]2)cc1,6.49 µM (active)
19,COc1cc2nc(Nc3ccc(C)c(C)c3)nc(N)c2cc1OC,39.8 µM (active)
